# Measured values published in paper PMC11062922 (Nature Chemical Biology, 2023).
# Like-named read-outs stand apart in the source and are kept apart here.
# Tests used:
# Set-up in all cases: species or system human, MV4-11 + K-562 + COLO205 + SK-N-BE2 + OVCAR-8
# ADCK1 = conditions: read-out: apparent Kd, n = 1
# MAPK8 = conditions: read-out: apparent Kd, n = 1
# BCR = conditions: read-out: apparent Kd, n = 1
# EPHA2 = conditions: read-out: apparent Kd, n = 1
# PHKG2 = conditions: read-out: apparent Kd, n = 1
# RIOK2 = conditions: read-out: apparent Kd, n = 1
# SRC = conditions: read-out: apparent Kd, n = 1
# YES1 = conditions: read-out: apparent Kd; compound concentrations:100 nM and 1000 nM (sheet 'Samples'); n = 1
# HCK = conditions: read-out: apparent Kd, compound concentrations: 100 nM and 1000 nM (sheet 'Samples'), n = 1
# PTK6 = conditions: read-out: apparent Kd, n = 1
# STK16 = conditions: read-out: apparent Kd, compound concentrations: 100 nM and 1000 nM (sheet 'Samples'), n = 1
# CDK17 = conditions: read-out: apparent Kd, compound concentrations: 100 nM and 1000 nM (sheet 'Samples'), n = 1
# CSNK1E = conditions: read-out: apparent Kd, compound concentrations: 100 nM and 1000 nM (sheet 'Samples'), n = 1
# ROCK2 = conditions: read-out: apparent Kd, n = 1
# CSNK1A1 = conditions: read-out: apparent Kd, compound concentrations: 100 nM and 1000 nM (sheet 'Samples'), n = 1
# PRKAA2 = conditions: read-out: apparent Kd; compound concentrations: 100 nM and 1000 nM (sheet 'Samples'), CATDS: 4.4200978243391198E-2; n = 1
# PRKX = conditions: read-out: apparent Kd, compound concentrations: 100 nM and 1000 nM (sheet 'Samples'), n = 1
# STK3 = conditions: read-out: apparent Kd; compound concentrations: 100 nM and 1000 nM (sheet 'Samples'), CATDS: 4.2815354509816599E-2; n = 1
# TNIK = conditions: read-out: apparent Kd; compound concentrations: 100 nM and 1000 nM (sheet 'Samples'), CATDS: 6.517178775647E-3; n = 1
# [1] = compound concentrations:100 nM and 1000 nM (sheet 'Samples')
compound,measurement,setting,value
Cc1n[nH]c2cc(Nc3ccnc(Nc4cccc(CN5CCOCC5)c4)n3)ccc12 [GW682569X],potency estimated from few doses,"ADCK1; compound concentrations: 100 nM and 1000 nM (sheet 'Samples'), CATDS: 0.121280285214534",0.76 µM
same,potency estimated from few doses,"MAPK8; compound concentrations: 100 nM and 1000 nM (sheet 'Samples'), CATDS: 8.8519756402374403E-2",1.87 µM
CC(=O)N[C@@H](Cc1ccc(OP(=O)(O)O)cc1)C(=O)N[C@H]1CCC(=O)N2CCC[C@@H](C(=O)NCc3ccc(Cl)cc3)N2C1=O [RO0325308-000],potency estimated from few doses,BCR; [1],0.604 µM
same,potency estimated from few doses,EPHA2; [1],1.13 µM
same,potency estimated from few doses,PHKG2; [1],1.88 µM
same,potency estimated from few doses,RIOK2; [1],0.141 µM
same,potency estimated from few doses,SRC; [1],1.04 µM
same,potency estimated from few doses,YES1,1.03 µM
COC(=O)c1cccc(NC(=O)NC2CCN(c3ccnc(Nc4cc(OC)c(OC)c(OC)c4)n3)C2)c1 (stereo not drawn) [GSK1379767A],potency estimated from few doses,"RIOK2; compound concentrations: 100 nM and 1000 nM (sheet 'Samples'), CATDS: 9.3299595876540298E-2",2.11 µM
Cc1ccccc1-n1ncc(C(=O)c2ccccc2)c1N [RO1151248-000],potency estimated from few doses,"BCR; compound concentrations: 100 nM and 1000 nM (sheet 'Samples'), CATDS: 2.0148747001584599E-2",1.38 µM
same,potency estimated from few doses,"EPHA2; compound concentrations: 100 nM and 1000 nM (sheet 'Samples'), CATDS: 1.9884880942714601E-2",1.44 µM
same,potency estimated from few doses,HCK; CATDS: 1.9651331650111199E-2,1.48 µM
same,potency estimated from few doses,"PTK6; compound concentrations: 100 nM and 1000 nM (sheet 'Samples'), CATDS: 2.16089189660327E-2",1.16 µM
same,potency estimated from few doses,"SRC; compound concentrations: 100 nM and 1000 nM (sheet 'Samples'), CATDS: 2.0715769219535499E-2",1.29 µM
same,potency estimated from few doses,STK16; CATDS: 1.8222125974055099E-2,1.86 µM
CCN(CC)Cc1ccc(Nc2nccc(-c3cnn4ncccc34)n2)cc1 [GW780056X],potency estimated from few doses,"ADCK1; compound concentrations: 100 nM and 1000 nM (sheet 'Samples'), CATDS: 2.0575256748511801E-2",1.2 µM
same,potency estimated from few doses,CDK17; CATDS: 2.15986885679498E-2,1.03 µM
same,potency estimated from few doses,CSNK1E; CATDS: 7.3916034222461E-2,0.0721 µM
same,potency estimated from few doses,"MAPK8; compound concentrations: 100 nM and 1000 nM (sheet 'Samples'), CATDS: 2.1413758236852699E-2",1.05 µM
Cl.Cl.NC(CNC(=O)c1cc(Br)c(-c2ccnc3[nH]ccc23)s1)c1ccccc1.NC(CNC(=O)c1cc(Br)c(-c2ccnc3[nH]ccc23)s1)c1ccccc1 (stereo not drawn) [GSK1322949A],potency estimated from few doses,"ROCK2; compound concentrations: 100 nM and 1000 nM (sheet 'Samples'), CATDS: 0.12553300825941399",0.122 µM
Cc1cc(-c2ccnc(Nc3cccc(C#N)c3)n2)cc(C)c1O [GSK1440913A],potency estimated from few doses,"ADCK1; compound concentrations: 100 nM and 1000 nM (sheet 'Samples'), CATDS: 7.9755280277017199E-2",1.35 µM
CS(=O)(=O)CCn1c(=O)c(Oc2ccc(F)cc2F)cc2cnc(NC3CCOCC3)nc21 [RO5027956-000],potency estimated from few doses,BCR; [1],0.693 µM
same,potency estimated from few doses,EPHA2; [1],1.06 µM
same,potency estimated from few doses,MAPK8; [1],1.13 µM
same,potency estimated from few doses,PTK6; [1],1.31 µM
O=C(O)C(F)(F)F.O=C(O)C(F)(F)F.O=c1[nH]ccc2nc(N[C@@H]3CCCNC3)nc(Nc3ccc(S(=O)(=O)N4CCOCC4)cc3)c12.O=c1[nH]ccc2nc(N[C@@H]3CCCNC3)nc(Nc3ccc(S(=O)(=O)N4CCOCC4)cc3)c12 [GSK2177277A],potency estimated from few doses,CDK17; CATDS: 6.5557639532583699E-3,1.38 µM
same,potency estimated from few doses,CSNK1A1; CATDS: 1.2484395279946501E-2,0.15 µM
same,potency estimated from few doses,CSNK1E; CATDS: 1.0000373505011199E-2,0.274 µM
same,potency estimated from few doses,HCK; CATDS: 6.5481840851314196E-3,1.39 µM
same,potency estimated from few doses,"PHKG2; compound concentrations: 100 nM and 1000 nM (sheet 'Samples'), CATDS: 8.6754793941291007E-3",0.43 µM
same,potency estimated from few doses,PRKAA2,0.0137 µM
same,potency estimated from few doses,PRKX; CATDS: 7.1625839917235003E-3,0.897 µM
same,potency estimated from few doses,"RIOK2; compound concentrations: 100 nM and 1000 nM (sheet 'Samples'), CATDS: 6.0080792942577401E-3",2.35 µM
same,potency estimated from few doses,"ROCK2; compound concentrations: 100 nM and 1000 nM (sheet 'Samples'), CATDS: 8.2952674328971108E-3",0.503 µM
same,potency estimated from few doses,STK16; CATDS: 8.3784020222335102E-3,0.485 µM
same,potency estimated from few doses,STK3,0.0144 µM
same,potency estimated from few doses,TNIK,1.42 µM
CCn1c(-c2nonc2N)nc2c(C#CC(C)(C)O)nc(O[C@@H](CN)c3ccccc3)cc21.O=C(O)C(F)(F)F [GSK1007102B],potency estimated from few doses,ADCK1; [1],0.788 µM
same,potency estimated from few doses,ROCK2; [1],1.67 µM
NCC(NC(=O)c1cc(-c2cn[nH]c2)c(-c2ccnc3[nH]ccc23)s1)c1ccccc1.NCC(NC(=O)c1cc(-c2cn[nH]c2)c(-c2ccnc3[nH]ccc23)s1)c1ccccc1.O=C(O)C(F)(F)F.O=C(O)C(F)(F)F (stereo not drawn) [GSK1325775A],potency estimated from few doses,CSNK1A1; CATDS: 3.28567634973949E-2,1.5 µM
same,potency estimated from few doses,PRKX; CATDS: 4.4311971030028298E-2,0.641 µM
same,potency estimated from few doses,"ROCK2; compound concentrations: 100 nM and 1000 nM (sheet 'Samples'), CATDS: 0.17011597804612999",0.0474 µM
